Peg3 promoter = inhibitors of Peg3 promoter; HeLa PEG-Prom luciferase reporter, luminescence, overnight; inhibition, % at 20 µM; 1.7% of 360,000 active;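 active means inhibition of at least 50% at 20 µM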
CF NFkB inh = inhibitors of cystic fibrosis induced NF-kB. 0.86% of 360,000 active. KKLEB NF-kB-GFP reporter, PAF-induced, GFP fluorescence overnight. inhibition, % at 5 µM;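 active means at least 50% inhibition at 5 µM, scaled per plate between neutral and stimulator controls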;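 further: PAF is a Pseudomonas aeruginosa culture filtrate used as stimulus; plate controls were PAF-stimulated DMSO wells for no effect and unstimulated DMSO wells for full effect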
TWEAK-Fn14 inh = TWEAK-Fn14 signaling inhibition; TWEAK-stimulated Fn14 reporter cells, luciferase luminescence, 8 h; inhibition, % at 10 µM; 2% of 360,000 active; in the data active means inhibition above about 50%
HIF-2a block = HIF-2a inhibition. 0.72% of 360,000 active. 786-0 RCC cells HIF-2a reporter, luciferase luminescence, overnight. inhibition, % at 18.8 µM;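 active means inhibition of the luminescence signal of 40% or more relative to plate controls, in a single-dose primary screen at 18.75 µM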
KKLEB tox = CF airway cell cytotoxicity counter-screen. 0.36% of 360,000 active. KKLEB CF airway cells viability, ATPlite luminescence, overnight; stronger effect = lower value; cells stimulated with P. aeruginosa culture filtrate. activity change (cytotoxicity), % at 5 µM. AID 602141;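 active means corrected activity change at or below -50% at 5 µM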
TROY NFkB inh = inhibitors of TROY-dependent NF-kB signaling. Q293 LMP1-TROYcd NF-kB luciferase reporter, 4 h. inhibition, % at 10 µM. 0.98% of 360,000 active;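 active means compounds whose plate-normalised and pattern-corrected inhibition of the luciferase reporter signal at the single screening dose is 50% or more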
* = called active by the depositor; . = no result given; ! = a repeat was not active. Shown are actives, neighbours in structure and some others; about 4% of the full set was active somewhere.

SMILES	Peg3 promoter	CF NFkB inh	TWEAK-Fn14 inh	HIF-2a block	KKLEB tox	TROY NFkB inh
CN(c1ccccc1)S(=O)(=O)c1cccc(NC(=O)c2ccc(Cl)c([N+](=O)[O-])c2)c1	93*	2	20	0	7	44
O=C(Cc1ccccc1)Nc1ccc2[nH]ncc2c1	-20	14	11	-27	-3	6
COc1ccc(-c2cc3ccc(F)cc3cn2)cc1	-205	-38	50*	-183	-13	-15
Cc1ccc(CSCC(=O)N(C)CC(=O)Nc2c(Cl)cccc2Cl)cc1	3	1	-1	15	8	8
Cc1ccn2cc(-c3ccc(Br)cc3)nc2c1	-69	-27	73*	-45	-47	33
COc1ccc(S(=O)(=O)Oc2ccccc2C(N)=O)cc1	5	-25	8	-3	11	-16
CCCCCCCCCCCCCCCCCCNc1ccn(C2OC(COP(=O)(O)OCC3OC(n4cc(F)c(=O)[nH]c4=O)CC3O)C(O)C2O)c(=O)n1 (configuration not stated)	12	26	-29	-3	5	13
CC1CCN(C(=O)CCN2C(=O)/C(=C/c3cccs3)SC2=S)CC1	94*	15	39	23	-9	-9
CCCCNC(=O)N(O)C1N(/N=C/c2ccco2)C(=S)SC1(C)C (configuration not stated)	0	3	1	10	20	-4
CC(C)C[C@H]1CN([C@@H](Cc2ccccc2)CN2CCC[C@H]2CN2C(=O)C(=O)NC[C@@H]2Cc2ccc(O)cc2)C(=O)C(=O)N1CC1CCCCC1	.	.	-9	-1	.	4
CN(c1ccccc1)S(=O)(=O)c1ccc(NC(=O)c2ccc(-c3ccccc3)cc2)cc1	13	-12	54*	8	12	36
Cc1ccc(NC2=C(N3CCCCC3)C(=O)c3ccccc3C2=O)cc1	3	-2	64*	-154	-2	27
O=C(O)c1ccc(N/N=C/C=C/c2ccccc2)cc1	-277	-1	63*	-227	10	-51
Cc1onc(-c2ccccc2Cl)c1C(=O)Nc1ccc(CN2CCCC2)cc1	7	-6	33	11	8	.
CCOC(=O)c1c(C)[nH]c(C(=O)COC(=O)CNC(=O)C2CCCCC2)c1C	-41	-5	10	-11	8	69*
CC1CCc2nc(N)c(C#N)c(-c3cccnc3)c2C1 (configuration not stated)	31	69*	83*	13	-5	54*
COc1ccc(CN2CCN(c3ccc(F)cc3)CC2)c(OC)c1OC	18	-2	6	23	5	19
C[C@@H](c1ccccc1)N1C[C@@H](COCc2ccccc2)Oc2cc(N3CC[C@@H](N(C)C)C3)ccc2S1(=O)=O	.	.	-6	-27	.	-18
COc1ccc(CCNCC(O)Cn2c3ccccc3c3ccccc32)cc1OC (configuration not stated)	111*	36	7	9	-39	-29
COc1cc2c(cc1OC)CN(Cc1nc3ccsc3c(=O)[nH]1)CC2	-5	18	77*	0	-1	5
O=C(Nc1ccccc1)Nc1cc(OCC(F)(F)F)cc(OCC(F)(F)F)c1	42	46	59*	-13	-51*	43
Cc1cccc(Cn2cc(/C=C/[N+](=O)[O-])c3ccccc32)c1	48	3	18	36	-5	-2
Cc1cc(COc2ccccc2O)on1	-7	-9	86*	0	10	.
CC[C@@H](C)[C@H](C(CC(=O)N1CCCC1[C@@H](OC)[C@H](C)C(=O)N[C@H](Cc1ccccc1)c1nccs1)OC)N(C)C(=O)[C@H](NC(=O)[C@@H](C(C)C)N(C)C)C(C)C (some centres not stated)	-10	62*	18	21	-28	5
Cc1c(C(=O)N2CCN(c3ccccn3)CC2)sc2ncnc(N3CCN(c4ccccc4)CC3)c12	22	1	8	13	-4	3
Cc1ccc(CNC(=O)CN(c2ccc(C)cc2)S(=O)(=O)c2c(C)n[nH]c2C)cc1	-3	0	9	14	0	-11
COCCn1c(C)c(C)c2c(NCCc3ccccc3)ncnc21	16	9	-59	-2	-11	80*
COc1cccc(CC(=O)n2nc(N)c3cc4ccc(OC)cc4nc32)c1	40	-36	12	-40	-2	7
COCCn1c(C)cc(C(=O)CSc2nc3ccccc3s2)c1C	-49	-3	51*	5	-8	60*
COCCN(C(=O)Nc1ccc(OC)cc1)c1nc2ccccc2s1	-9	20	-23	-92	-11	-27

Source: PubChem BioAssay (Sanford-Burnham Center for Chemical Genomics)
